# Screening data deposited in PubChem BioAssay by several laboratories.
# PABP FP inh: blocks human PABP binding to poly(A) RNA | actives 1% (n = 290,000) | AID 2014 | fluorescence polarization | calls only at 35 µM;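 also: calls also rest on retests at 20 µM and on dose response follow-up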
# 14-3-3 Bad PPI: disrupts binding of bovine 14-3-3 zeta to phospho-Bad peptide. P63103. TR-FRET 14-3-3zeta/Dy647-pBad peptide displacement, 1 h. inhibition, % at 21.7 µM. actives 0.71% (n = 220,000). AID 781;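 active = inhibition above about 70%, limit read from the data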;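 also: 0% = full 14-3-3 plus peptide FRET controls and 100% = background without 14-3-3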
# Target sequence (P63103 whole entry, looked up): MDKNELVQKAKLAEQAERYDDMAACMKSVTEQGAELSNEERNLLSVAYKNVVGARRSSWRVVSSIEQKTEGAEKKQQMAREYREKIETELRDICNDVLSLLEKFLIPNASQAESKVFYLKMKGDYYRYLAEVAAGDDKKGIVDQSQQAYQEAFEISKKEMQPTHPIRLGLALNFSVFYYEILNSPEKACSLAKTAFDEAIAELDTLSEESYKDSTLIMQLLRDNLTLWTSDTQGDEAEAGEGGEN
# MLLE-PAM2 inh: blocks PAM2 peptide binding to the PABP1 MLLE domain | inhibition, % at 20 µM | actives 0.36% (n = 360,000) | GST-MLLE / FITC-PAM2 fluorescence polarization | P11940; in the data active = inhibition above about 35%, passing the limit was not always enough;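 also: plate controls were DMSO wells with GST-MLLE for no effect and wells lacking GST-MLLE protein for full effect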
# eIF4E 4G PPI: inhibitors of eIF4E and eIF4G interaction in translation initiation; TR-FRET eIF4E-eIF4GI(517-606) binding, 2 h; inhibition, % at 21.7 µM; actives 0.37% (n = 220,000); AID 782;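 active = inhibition above about 30%, limit read from the data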;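 also: 0% = full FRET control wells and 100% = background wells lacking eIF4GI fragment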
# eIF4H inh: inhibitors of RNA binding by human eIF4H; actives 0.94% (n = 290,000); inhibition, % at 35 µM; AID 2012; eIF4H fluorescence polarization binding assay; Q15056;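 also: calls also rest on retests at 20 µM and on dose response follow-up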
# * = called active by the depositor; i = inactive; ? = inconclusive; · = not tested or not shown; + = active, no number; [ ] = dose if it differs, or a comment. In the library only some 1.9% were active in any assay of this set; here they are far more common. Unless noted, no rule for the calls is given here.
SMILES,PABP FP inh,14-3-3 Bad PPI,MLLE-PAM2 inh,eIF4E 4G PPI,eIF4H inh
CCN1C(=O)/C(=C2\C=Cc3ccccc3N2CC)OC1=S,·,·,14,·,·
N#C/C(=C\c1ccccc1[N+](=O)[O-])C(=O)NC1CCCCC1,i,-7,55*,4,-1
CCC(C)C(=O)Nc1nnc(SCC(=O)Nc2ccccc2F)s1 (centres undefined),i,87*,-9,-2,-7
Cc1[nH]c(=S)c(C#N)c(-c2ccco2)c1C(=O)N(C)C,+,-17,16,2,90
CCn1c(O)c(C2=c3ccccc3=NC2=O)c2cc(Br)ccc21,i,1,·,-3,0
COc1ccc(OC)c(C(O)c2ncc(-c3ccccc3OC)[nH]2)c1 (centres undefined),·,·,-10,·,·
O=S(=O)(c1ccc(F)cc1)N1CN(Cc2ccco2)c2nc3ccccc3nc21,+,12,-2,4,122*
COc1ccc(CNC(=O)COC(=O)c2cc(-c3ccco3)nc3ccccc23)cc1,i,0,·,1,90*
COc1cc([N+](=O)[O-])ccc1-c1ccc(C(=O)Nc2ccc(NC(C)=O)cc2)o1,i,95*[fluorescence artefact?],-12,29,9
O=C(O)c1cccc(-n2cccc2/C=C2/SC(=O)N(CC(=O)N3CCCC3)C2=O)c1,+,·,2,·,90*
CN(C)c1ccc(/C=C/c2ccc3c4ccccc4ccc3[n+]2-c2ccccc2)cc1,i,-13,-107,75*,13
COc1ccc(NC(=O)C(=O)NCCC2CCCCN2S(=O)(=O)c2ccccc2)cc1 (centres undefined),·,·,6,·,·
Cc1sc(NC(=O)c2ccco2)c(CN2CCN(c3ccccc3)CC2)c1C,i,80*,34,0,2
Cc1ccc(NC(=S)C2=C(O)c3ccccc3N(C)S2(=O)=O)cc1,i,·,40*,·,-7
COc1ccc(C(=O)NC(=O)COC(=O)c2ccc3ncsc3c2)cc1,i,78*,·,-3,-15
CC1=C(C(=O)OCCOC(C)C)C(c2cc3c(cc2Br)OCO3)C2=C(CCCC2=O)N1 (centres undefined),i,-3,67*,0,10
Cc1ccc(S(=O)(=O)N2CCC(C(N)=O)CC2)c(C)c1C,i,3,8,3,5
CCOC(=O)C1CCN(C(=O)c2ccc(S(=O)(=O)Nc3ccccc3OC)cc2)CC1,·,·,3,·,·
COc1ccc2[nH]c3nc(SCc4nnc(-c5ccccc5)o4)nnc3c2c1,i,74*,2,-1,6
Cc1ccc(N2C(=O)/C(=C/c3ccco3)SC2=S)cc1,i,-19,12,0,84
OC1(c2ccc(Cl)cc2)CN(c2ccccc2)C2=[N+]1CCS2 (centres undefined),i,-1,37,-4,-10
O=C(NC(=S)Nc1cccnc1)c1cccc(Cl)c1,·,·,43*,·,·
COCc1cccc(-c2csc(C(C)(O)c3cccc(F)c3)n2)c1 (centres undefined),·,·,-20,·,·
CCOC(=O)CN1C(=O)S/C(=C/C=C/c2ccc(N(C)C)cc2)C1=O,i,6,-147,3,?
Cc1onc(-c2ccccc2)c1C(=O)Nc1nnc(CC(C)C)s1,i,·,6,·,-15
SMILES,PABP FP inh,14-3-3 Bad PPI,MLLE-PAM2 inh,eIF4E 4G PPI,eIF4H inh
CC1CCN(C(=O)COc2cccc3c2CCN(Cc2ccccc2)C3=O)CC1,i,-9,-11,3,10
C=CCn1c(SCC(=O)NC2CCS(=O)(=O)C2)nc2scc(C3CC3)c2c1=O (centres undefined),i,-11,-25,-14,-5
CCCN1CCc2[nH]c(=S)[nH]c(=O)c2C1,i,-7,47*,3,7
NC(=O)C1CCN(C(=O)CN2CCCc3ccccc32)CC1,+,-15,33,-8,78*
CC(=O)Nc1nc2n(n1)C(c1ccccc1)C=C(c1ccccc1)N2 (centres undefined),i,2,59*,-1,18
CCC(OC(=O)CC1Sc2ccccc2NC1=O)C(=O)NCC1CCCO1 (centres undefined),i,9,40*,-1,1
CCOC(=O)C1=C(c2ccccc2)Nc2ncnn2C1c1ccc(C(=O)O)cc1 (centres undefined),i,3,2,3,10
O=C(CSc1ccsc1[N+](=O)[O-])NCCc1ccc(Cl)cc1,i,-8,8,-2,-12
Cc1cccc(N2CSC3=C(C#N)C(c4ccc(C)o4)CC(=O)N3C2)c1 (centres undefined),+,13,·,16,98*
CCc1ccc(OS(=O)(=O)c2cn(C)c(=O)n(C)c2=O)cc1,i,0,41*,4,-5
O=C1C(Cl)=C(N2CCOCC2)C(=O)N1CCc1ccccc1,i,-14,-5,6,1
CCc1nnc(NC(=O)CSc2ncnc3c2oc2ccccc23)s1,i,73*,-5,-11,-4
Cc1ccc(OCc2nnn(CC(=O)NS(=O)(=O)c3c(C)noc3C)c2-c2ccccc2)cc1,·,·,2,·,·
C#CCn1c(=NC(=O)c2ccc(Br)s2)sc2cc(NC(C)=O)ccc21,i,71*[fluorescence artefact?],6,6,-22
O=C(O)CC(c1ccccc1)n1cccc1 (centres undefined),i,0,4,-14,-14
CCOC(=O)c1cc(CC)sc1/N=C/C1=C(O)CC(C)(C)CC1=O,i,-7,27,7,15
COCCSc1ccccc1C(=O)N1CCCC(C)C1 (centres undefined),i,0,5,1,-6
Cc1ccc(CSc2nnc(SCC(=O)N/N=C/c3c[nH]c4ccccc34)s2)cc1,i,95*,-75,9,48
O=C(Nc1cccc(C(F)(F)F)c1)c1cccnc1N1CCN(c2ccccc2)CC1,i,88*[fluorescence artefact?],-11,3,-6
O=C(Nc1c(-c2ccc(Cl)cc2)[nH][nH]c1=O)c1ccccc1Cl,·,·,-8,·,·
O=C(NNS(=O)(=O)c1ccccc1)c1cc2cc3ccccc3nc2s1,i,8,-16,-7,14
COc1ccc(S(=O)(=O)Nc2ccc(O)c3ccccc23)cc1,i,2,38*,3,1
OCCCNc1ncnc2scc(-c3ccc(Cl)cc3)c12,i,·,2,·,6
CC(NC(=O)/C(C#N)=C/c1ccc(OCC(=O)O)cc1)c1ccccc1 (centres undefined),+,·,-85,·,16
[O-][n+]1c2ccccc2[n+]([O-])c2cc(O)ccc21,+,·,8,·,106*
CCc1ccccc1NC(=O)C1CCN(S(C)(=O)=O)CC1,·,·,13,·,·
CC1(C)CC(=O)C(C=NCC2CCNCC2)=C(O)C1,i,-7,-12,6,1
